Results from PubChem BioAssay (NCATS).
Where “and” joins values, the source holds several entries; their conditions need not be identical. Equal entries are not always repeated. Inconclusive results are not listed. Calls of active or inactive are those of the source. Unless noted, calls come from the whole dose curve; as a rule, active = well fitted inhibition curve with a large enough effect; inconclusive = small, poorly fitted or top-dose-only effect; inactive = flat fitted curve, though single readings scatter.

Legend:
[1] = Drug repurposing screens with cells derived from glioblastoma tumor samples (AID 1345199); conditions: GBM patient neurospheres viability, ATP luminescence, 48 h; note: nearly all actives have a fitted effect of over 40% in size; note: potency is the fitted concentration of half-maximal effect; for activity, negative = cell killing: % is set by controls: 0 for no effect and ±100 for the full control effect
In short: (§1)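 Primary testing used CD133+ neurospheres from four GBM patients, seven concentrations, 48 h exposure and ATP-based viability; confirmation added three slower-growing patient lines.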

astro = control astrocytes; test: as above; conditions: viability, ATP luminescence, 48 h; series mostly up to 45.9 µM
In short: as §1

[2] = target: Nuclear receptor subfamily 1 group I member 2 (Rattus norvegicus) (UniProt Q9R1A7); test: qHTS assay for small molecule activators of the rat pregnane X receptor (rPXR) signaling pathway (AID 651751; call rule not given here; note: 0% is about no effect); conditions: rPXR reporter cells, luciferase (One-Glo), 24 h
Chain of Nuclear receptor subfamily 1 group I member 2 (Rattus norvegicus) (Q9R1A7 whole entry, looked up): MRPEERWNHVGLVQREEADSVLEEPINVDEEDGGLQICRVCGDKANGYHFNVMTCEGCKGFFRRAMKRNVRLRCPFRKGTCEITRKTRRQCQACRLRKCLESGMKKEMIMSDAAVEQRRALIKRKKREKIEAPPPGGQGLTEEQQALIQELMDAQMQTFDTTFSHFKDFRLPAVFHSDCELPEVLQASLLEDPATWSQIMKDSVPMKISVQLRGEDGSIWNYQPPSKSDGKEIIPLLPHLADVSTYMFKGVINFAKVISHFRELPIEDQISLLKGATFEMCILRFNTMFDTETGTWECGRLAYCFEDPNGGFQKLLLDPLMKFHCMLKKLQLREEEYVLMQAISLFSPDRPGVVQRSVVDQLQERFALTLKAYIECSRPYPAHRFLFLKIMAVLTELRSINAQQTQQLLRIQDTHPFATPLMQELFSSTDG

[3] = qHTS assay for small molecule activators of the human pregnane X receptor (PXR) signaling pathway (AID 720659; call rule not given here; note: 0% is about no effect); conditions: DPX-2 HepG2 CYP3A4-luciferase, 24 h; series mostly up to 92.3 µM
[4] = at 20 µM (top of the series), tumour line C
[5] = at 21.2 µM (top of the series), tumour line B
[6] = at 21.2 µM (top of the series), tumour line D
[7] = at 21.3 µM (top of the series), tumour line A
[8] = at 45.9 µM (top of the series), tumour line B
[9] = at 45.9 µM (top of the series), tumour line D
[10] = at 46 µM (top of the series), tumour line A
[11] = at 46.1 µM (top of the series), tumour line C

CC[N+](C)(C)Cc1ccccc1Br
inactive: activity, negative = cell killing [1, 4] -2.45% | activity, negative = cell killing [1, 5] 0.866% | activity, negative = cell killing [1, 6] -1.19% | activity, negative = cell killing [1, 7] -11% | Potency (astro)

CCC(=O)OCC(=O)[C@@]1(OC(=O)CC)[C@H](C)C[C@H]2[C@H]3[C@H]([C@@H](O)C[C@@]21C)[C@@]1(C)C=CC(=O)C=C1C[C@H]3Cl
inactive: activity, negative = cell killing [1, 4] -8.97% | activity, negative = cell killing [1, 5] -7.29% | activity, negative = cell killing [1, 6] -17.3% | Potency (astro)

CC1(C)S[C@@H]2[C@H](NC(=O)C(N)c3ccccc3)C(=O)N2[C@H]1C(=O)OC1OC(=O)c2ccccc21 (stereo partly specified)
inactive: activity, negative = cell killing [1, 4] -5.29% | activity, negative = cell killing [1, 5] -22.1% | activity, negative = cell killing [1, 6] -10.3% | Potency (astro)

CC1(C)S[C@@H]2[C@H](NC(=O)[C@@H](NC(=O)N3CCNC3=O)c3ccccc3)C(=O)N2[C@H]1C(=O)O
inactive: activity, negative = cell killing [1, 4] -8.8% | activity, negative = cell killing [1, 5] -3.93% | activity, negative = cell killing [1, 6] -6.96% | activity, negative = cell killing [1, 7] -17.7% | Potency (astro)

CCCCCCCC(=O)O
inactive: activity, negative = cell killing [1, 8] -7.1% | activity, negative = cell killing [1, 9] -17.5% | activity, negative = cell killing [1, 10] -22.2% | activity, negative = cell killing [1, 11] -13.3% | max response [2] 2.58% and -1.34% | outcome [3]

CC(O)CO (stereo unspecified)
inactive: activity, negative = cell killing [1, 8] 0.179% | activity, negative = cell killing [1, 9] 10.5% | activity, negative = cell killing [1, 10] -19.9% | activity, negative = cell killing [1, 11] -8.89% | Potency (astro) | max response [2] -2.73% and 0.891% | outcome [3]

CCC(=O)O[C@@H]1CC(=O)O[C@H](C)C/C=C/C=C/[C@H](O)[C@H](C)C[C@H](CC=O)[C@H](O[C@@H]2O[C@H](C)[C@@H](O[C@H]3C[C@@](C)(O)[C@@H](OC(=O)CC)[C@H](C)O3)[C@H](N(C)C)[C@H]2O)[C@H]1OC
inactive: activity, negative = cell killing [1, 4] 18.5% | activity, negative = cell killing [1, 5] -16.2% | activity, negative = cell killing [1, 6] -1.85% | activity, negative = cell killing [1, 7] -24.3% | Potency (astro)

COC(F)(F)C(Cl)Cl
inactive: activity, negative = cell killing [1, 8] -7.55% | activity, negative = cell killing [1, 9] -1.1% | activity, negative = cell killing [1, 10] -22% | Potency (astro)

Nc1ccn([C@H]2CS[C@@H](CO)O2)c(=O)n1
inactive: activity, negative = cell killing [1, 8] -4.08% | activity, negative = cell killing [1, 9] 8.01% | activity, negative = cell killing [1, 10] -14.1% | activity, negative = cell killing [1, 11] 0.221% | Potency (astro) | outcome [3]

C[C@H](CCC(=O)O)[C@H]1CC[C@H]2[C@@H]3[C@H](O)C[C@@H]4C[C@H](O)CC[C@]4(C)[C@H]3CC[C@]12C
inactive: activity, negative = cell killing [1, 4] 0.416% | activity, negative = cell killing [1, 5] 1.96% | activity, negative = cell killing [1, 6] 6.12% | activity, negative = cell killing [1, 7] -15.4% | Potency (astro)

C[C@@H]1[C@H](O)[C@@H](C)/C=C/C=C\C=C\C=C\C=C\C=C\C=C\[C@H](O[C@@H]2O[C@H](C)[C@@H](O)[C@H](N)[C@@H]2O)C[C@@H]2O[C@](O)(C[C@@H](O)C[C@@H](O)[C@H](O)CC[C@@H](O)C[C@@H](O)CC(=O)O[C@H]1C)C[C@H](O)[C@H]2C(=O)O (stereo in doubt)
inactive: activity, negative = cell killing [1, 8] -6.2% | activity, negative = cell killing [1, 9] -9.92% | activity, negative = cell killing [1, 10] -13.6% | activity, negative = cell killing [1, 11] -5.87% | Potency (astro)

C=C(NC(=O)C(=C)NC(=O)c1csc(C2=N[C@@H]3c4csc(n4)[C@H]4NC(=O)c5csc(n5)[C@H]([C@](C)(O)[C@@H](C)O)NC(=O)[C@H]5CSC(=N5)C(=CC)NC(=O)C([C@@H](C)O)NC(=O)c5csc(n5)[C@]3(CC2)NC(=O)[C@H](C)NC(=O)C(=C)NC(=O)[C@H](C)NC(=O)C([C@@H](C)CC)NC2C=Cc3c([C@H](C)O)cc(nc3C2O)C(=O)O[C@@H]4C)n1)C(N)=O (stereo partly specified)
inactive: activity, negative = cell killing [1, 4] -17.2% | Potency (astro)
active: Potency ([1]; tumour line A) 11.2 µM | Potency ([1]; tumour line B) 14.1 µM | Potency ([1]; tumour line D) 14.1 µM

COc1ccc(C[C@@H](C)NC[C@H](O)c2ccc(O)c(NC=O)c2)cc1
active: Potency ([1]; tumour line A) 12.6 µM
inactive: activity, negative = cell killing [1, 8] -17.2% | activity, negative = cell killing [1, 9] 5.61% | activity, negative = cell killing [1, 11] -20.1% | Potency (astro)

COC(=O)CCC(=O)CN
inactive: activity, negative = cell killing [1, 8] -21.7% | activity, negative = cell killing [1, 9] -18.7% | activity, negative = cell killing [1, 10] -28.4% | activity, negative = cell killing [1, 11] -13.1% | Potency (astro)

CC(=O)N(CC(C)C(=O)O)c1c(I)cc(I)c(N)c1I (stereo unspecified)
inactive: activity, negative = cell killing [1, 4] -1.12% | activity, negative = cell killing [1, 5] -5.01% | activity, negative = cell killing [1, 6] -13.7% | activity, negative = cell killing [1, 7] -23.8% | Potency (astro)

O=C(O)CCC(=O)C(=O)O
inactive: activity, negative = cell killing [1, 8] -7.95% | activity, negative = cell killing [1, 9] 2.23% | activity, negative = cell killing [1, 10] -23.8% | activity, negative = cell killing [1, 11] 3.09% | max response [2] 0.868% | outcome [3]

C[C@H]1C[C@H]2[C@@H]3CCC4=CC(=O)C=C[C@]4(C)[C@@]3(F)[C@@H](O)C[C@]2(C)[C@@]1(O)C(=O)CO
inactive: activity, negative = cell killing [1, 8] -16% | activity, negative = cell killing [1, 9] -25% | activity, negative = cell killing [1, 10] -24.5% | Potency (astro)
